# Tests used:
# Assay in all cases: DAPPL (digital affinity profiling via proximity ligation, sequencing); 10 mM Tris-HCl pH 7.5, 50 mM NaCl, 1 mM DTT, 4% glycerol, room temperature, 30 min; GST-TFs on glutathione beads, 16-mer random dsDNA library, 0.1% formaldehyde crosslink after washing; high values mean tight binding
# [1] = target: T1, FEV (Homo sapiens, UniProt Q99581 1-238); conditions: protein: recombinant; tags: N-terminal GST; dsDNA, one strand shown
# T1 sequence: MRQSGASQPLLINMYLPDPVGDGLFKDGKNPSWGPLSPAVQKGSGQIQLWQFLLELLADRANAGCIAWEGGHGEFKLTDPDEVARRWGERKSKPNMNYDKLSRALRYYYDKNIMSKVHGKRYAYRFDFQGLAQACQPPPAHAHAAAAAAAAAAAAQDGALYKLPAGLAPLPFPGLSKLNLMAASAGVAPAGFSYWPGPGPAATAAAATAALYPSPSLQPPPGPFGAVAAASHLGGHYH
# Outline: (§1)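 After expression in yeast as GST fusions, human transcription factors were bound to glutathione beads, DNA-barcoded and mixed with a tag-only sample. The pools were incubated with 200 nmole of a 16-mer random double-stranded DNA library in Tris/NaCl/DTT/glycerol buffer (30 min, room temperature), washed and crosslinked with 0.1% formaldehyde. Proximity ligation with BsaI/T4 ligase ran for 1 h at 37 °C, before PCR amplification and sequencing on an Illumina NextSeq500. Binding signal is a hexamer's read frequency for a factor divided by its frequency for the tag-only sample.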
# [2] = target: ETV5 (Homo sapiens, UniProt P41161 1-510); conditions: protein: recombinant; tags: N-terminal GST; dsDNA, one strand shown
# Outline: as §1
# [3] = target: HSF1 (Homo sapiens, UniProt Q00613 1-529); conditions: protein: recombinant; tags: N-terminal GST; chain copies: 3; dsDNA, one strand shown
# Outline: as §1
# [4] = target: T2, SPIC (Homo sapiens, UniProt Q8N5J4 1-248); conditions: protein: recombinant; tags: N-terminal GST; dsDNA, one strand shown
# T2 sequence: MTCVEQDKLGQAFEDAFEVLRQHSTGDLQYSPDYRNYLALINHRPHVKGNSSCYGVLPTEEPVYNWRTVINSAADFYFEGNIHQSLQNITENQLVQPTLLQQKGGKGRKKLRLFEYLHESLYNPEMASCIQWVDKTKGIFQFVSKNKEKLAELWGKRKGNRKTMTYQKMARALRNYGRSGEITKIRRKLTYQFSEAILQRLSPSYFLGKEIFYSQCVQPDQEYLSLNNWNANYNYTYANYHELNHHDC
# Outline: as §1
# [5] = target: ELF4 (Homo sapiens, UniProt Q99607 1-663); conditions: protein: recombinant; tags: N-terminal GST; dsDNA, one strand shown
# Outline: as §1
# [6] = target: T3, ELK4 (Homo sapiens, UniProt P28324-2 1-405); conditions: protein: recombinant; tags: N-terminal GST; dsDNA, one strand shown
# T3 sequence: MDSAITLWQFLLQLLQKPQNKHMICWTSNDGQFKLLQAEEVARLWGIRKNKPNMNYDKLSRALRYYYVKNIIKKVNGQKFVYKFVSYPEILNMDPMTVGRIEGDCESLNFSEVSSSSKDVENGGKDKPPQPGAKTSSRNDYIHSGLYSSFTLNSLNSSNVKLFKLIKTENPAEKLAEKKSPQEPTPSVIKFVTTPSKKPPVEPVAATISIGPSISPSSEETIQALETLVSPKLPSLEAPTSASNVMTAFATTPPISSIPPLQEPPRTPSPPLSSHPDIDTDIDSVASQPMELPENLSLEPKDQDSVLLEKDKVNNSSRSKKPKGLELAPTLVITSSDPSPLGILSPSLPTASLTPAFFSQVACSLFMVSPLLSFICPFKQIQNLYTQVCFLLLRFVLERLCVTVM
# Outline: as §1
# [7] = target: T4, ETV2 (Homo sapiens, UniProt O00321 1-342); conditions: protein: recombinant; tags: N-terminal GST; dsDNA, one strand shown
# T4 sequence: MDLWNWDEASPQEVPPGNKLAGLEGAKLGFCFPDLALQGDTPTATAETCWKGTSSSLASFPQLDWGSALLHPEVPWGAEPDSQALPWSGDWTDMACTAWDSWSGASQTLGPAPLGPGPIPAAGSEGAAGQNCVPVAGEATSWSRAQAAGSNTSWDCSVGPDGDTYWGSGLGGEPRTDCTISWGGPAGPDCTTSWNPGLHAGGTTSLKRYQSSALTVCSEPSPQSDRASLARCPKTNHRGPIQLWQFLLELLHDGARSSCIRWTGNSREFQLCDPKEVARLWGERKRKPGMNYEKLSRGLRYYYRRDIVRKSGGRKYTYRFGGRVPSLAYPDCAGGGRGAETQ
# Outline: as §1
# [8] = target: T5, ELF3 (Homo sapiens, UniProt P78545 1-371); conditions: protein: recombinant; tags: N-terminal GST; dsDNA, one strand shown
# T5 sequence: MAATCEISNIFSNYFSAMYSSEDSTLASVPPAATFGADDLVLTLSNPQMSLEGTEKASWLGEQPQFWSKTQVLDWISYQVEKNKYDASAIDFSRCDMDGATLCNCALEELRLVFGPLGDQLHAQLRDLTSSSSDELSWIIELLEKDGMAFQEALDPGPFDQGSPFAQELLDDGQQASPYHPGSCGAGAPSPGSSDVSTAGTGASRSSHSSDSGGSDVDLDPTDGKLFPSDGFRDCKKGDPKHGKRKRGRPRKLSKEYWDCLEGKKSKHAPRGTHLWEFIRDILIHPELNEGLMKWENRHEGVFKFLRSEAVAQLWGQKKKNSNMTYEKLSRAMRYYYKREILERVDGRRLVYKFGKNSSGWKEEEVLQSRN
# Outline: as §1
# [9] = target: CRX (Homo sapiens, UniProt O43186 1-299); conditions: protein: recombinant; tags: N-terminal GST; dsDNA, one strand shown
# Outline: as §1
# Chain of ELF4 (Q99607 whole entry): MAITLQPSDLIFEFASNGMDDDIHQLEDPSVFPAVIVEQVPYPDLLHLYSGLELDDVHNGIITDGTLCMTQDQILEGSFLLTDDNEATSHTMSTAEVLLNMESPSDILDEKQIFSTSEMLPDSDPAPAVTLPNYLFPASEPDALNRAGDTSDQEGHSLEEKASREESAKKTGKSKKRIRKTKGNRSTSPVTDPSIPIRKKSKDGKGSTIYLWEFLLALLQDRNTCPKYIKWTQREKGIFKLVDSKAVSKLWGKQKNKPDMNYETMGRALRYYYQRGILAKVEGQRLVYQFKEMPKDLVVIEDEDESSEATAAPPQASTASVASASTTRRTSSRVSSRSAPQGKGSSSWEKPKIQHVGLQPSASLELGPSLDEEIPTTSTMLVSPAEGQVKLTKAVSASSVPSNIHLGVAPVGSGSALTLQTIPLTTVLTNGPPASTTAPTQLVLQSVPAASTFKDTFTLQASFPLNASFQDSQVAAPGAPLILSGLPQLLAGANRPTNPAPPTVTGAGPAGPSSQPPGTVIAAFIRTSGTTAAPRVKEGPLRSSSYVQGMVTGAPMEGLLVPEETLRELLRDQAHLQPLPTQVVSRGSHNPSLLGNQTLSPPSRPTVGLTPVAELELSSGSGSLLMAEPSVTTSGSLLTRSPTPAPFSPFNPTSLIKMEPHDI
# Chain of HSF1 (Q00613 whole entry): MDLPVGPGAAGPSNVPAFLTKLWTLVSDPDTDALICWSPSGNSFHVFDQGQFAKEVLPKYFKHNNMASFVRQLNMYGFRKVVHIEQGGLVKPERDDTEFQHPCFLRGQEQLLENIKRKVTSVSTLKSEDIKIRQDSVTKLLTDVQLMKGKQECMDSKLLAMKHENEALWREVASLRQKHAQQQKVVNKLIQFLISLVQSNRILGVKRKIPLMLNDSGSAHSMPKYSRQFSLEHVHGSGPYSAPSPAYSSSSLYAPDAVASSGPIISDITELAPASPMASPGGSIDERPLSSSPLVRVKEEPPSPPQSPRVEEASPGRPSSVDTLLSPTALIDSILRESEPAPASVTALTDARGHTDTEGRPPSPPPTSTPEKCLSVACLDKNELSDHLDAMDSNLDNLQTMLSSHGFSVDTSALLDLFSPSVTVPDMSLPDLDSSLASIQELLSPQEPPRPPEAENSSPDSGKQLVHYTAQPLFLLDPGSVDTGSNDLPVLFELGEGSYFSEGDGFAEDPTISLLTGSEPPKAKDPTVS
# Chain of CRX (O43186 whole entry): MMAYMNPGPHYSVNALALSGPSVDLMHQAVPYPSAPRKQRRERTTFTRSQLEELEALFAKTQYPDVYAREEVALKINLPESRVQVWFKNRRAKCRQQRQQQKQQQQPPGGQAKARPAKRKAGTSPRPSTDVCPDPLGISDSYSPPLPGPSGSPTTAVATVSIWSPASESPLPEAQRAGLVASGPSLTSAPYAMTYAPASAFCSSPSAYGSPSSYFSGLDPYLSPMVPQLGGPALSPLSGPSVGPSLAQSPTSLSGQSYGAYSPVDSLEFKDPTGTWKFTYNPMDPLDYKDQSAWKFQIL
# Chain of ETV5 (P41161 whole entry): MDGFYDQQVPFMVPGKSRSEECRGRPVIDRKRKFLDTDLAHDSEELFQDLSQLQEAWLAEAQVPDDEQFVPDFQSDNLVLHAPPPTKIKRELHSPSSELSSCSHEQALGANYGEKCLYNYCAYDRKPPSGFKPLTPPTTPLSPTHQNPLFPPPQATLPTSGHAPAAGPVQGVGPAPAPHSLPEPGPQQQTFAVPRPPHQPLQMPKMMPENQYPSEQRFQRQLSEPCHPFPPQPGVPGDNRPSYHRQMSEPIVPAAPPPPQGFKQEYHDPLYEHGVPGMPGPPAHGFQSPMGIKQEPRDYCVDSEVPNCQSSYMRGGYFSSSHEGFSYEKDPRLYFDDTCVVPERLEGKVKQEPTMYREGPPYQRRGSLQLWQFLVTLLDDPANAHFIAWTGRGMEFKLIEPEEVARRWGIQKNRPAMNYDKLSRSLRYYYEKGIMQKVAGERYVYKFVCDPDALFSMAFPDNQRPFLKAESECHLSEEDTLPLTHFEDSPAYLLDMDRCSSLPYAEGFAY
sequence,measurement,setting,value
CCCGAC,binding signal,[1],"1.38 fold enrichment (6-mer frequency, TF over GST control)"
same,binding signal,[2],"1.31 fold enrichment (6-mer frequency, TF over GST control)"
same,binding signal,[3],"1.19 fold enrichment (6-mer frequency, TF over GST control)"
same,binding signal,[4],"1.53 fold enrichment (6-mer frequency, TF over GST control)"
same,binding signal,[5],"1.29 fold enrichment (6-mer frequency, TF over GST control)"
same,binding signal,[6],"1.43 fold enrichment (6-mer frequency, TF over GST control)"
same,binding signal,[7],"1.46 fold enrichment (6-mer frequency, TF over GST control)"
same,binding signal,[8],"1.53 fold enrichment (6-mer frequency, TF over GST control)"
same,binding signal,[9],"1.06 fold enrichment (6-mer frequency, TF over GST control)"
